Results on 51 molecules are retold here after article PMC4336329 (PLoS ONE, 2015).

Among all 310,000 compounds or so, about 14,000 (4.5%) showed an effect of 50% or more. Effects have a minus sign here. What follows is part of a selection rich in strong results, with near analogues and random picks from the rest.
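Note: peak tail current of the secondary pulse compared with the same well before compound.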

Sequence of human ether-à-go-go-related gene (hERG) potassium channel (Q12809 whole entry, looked up): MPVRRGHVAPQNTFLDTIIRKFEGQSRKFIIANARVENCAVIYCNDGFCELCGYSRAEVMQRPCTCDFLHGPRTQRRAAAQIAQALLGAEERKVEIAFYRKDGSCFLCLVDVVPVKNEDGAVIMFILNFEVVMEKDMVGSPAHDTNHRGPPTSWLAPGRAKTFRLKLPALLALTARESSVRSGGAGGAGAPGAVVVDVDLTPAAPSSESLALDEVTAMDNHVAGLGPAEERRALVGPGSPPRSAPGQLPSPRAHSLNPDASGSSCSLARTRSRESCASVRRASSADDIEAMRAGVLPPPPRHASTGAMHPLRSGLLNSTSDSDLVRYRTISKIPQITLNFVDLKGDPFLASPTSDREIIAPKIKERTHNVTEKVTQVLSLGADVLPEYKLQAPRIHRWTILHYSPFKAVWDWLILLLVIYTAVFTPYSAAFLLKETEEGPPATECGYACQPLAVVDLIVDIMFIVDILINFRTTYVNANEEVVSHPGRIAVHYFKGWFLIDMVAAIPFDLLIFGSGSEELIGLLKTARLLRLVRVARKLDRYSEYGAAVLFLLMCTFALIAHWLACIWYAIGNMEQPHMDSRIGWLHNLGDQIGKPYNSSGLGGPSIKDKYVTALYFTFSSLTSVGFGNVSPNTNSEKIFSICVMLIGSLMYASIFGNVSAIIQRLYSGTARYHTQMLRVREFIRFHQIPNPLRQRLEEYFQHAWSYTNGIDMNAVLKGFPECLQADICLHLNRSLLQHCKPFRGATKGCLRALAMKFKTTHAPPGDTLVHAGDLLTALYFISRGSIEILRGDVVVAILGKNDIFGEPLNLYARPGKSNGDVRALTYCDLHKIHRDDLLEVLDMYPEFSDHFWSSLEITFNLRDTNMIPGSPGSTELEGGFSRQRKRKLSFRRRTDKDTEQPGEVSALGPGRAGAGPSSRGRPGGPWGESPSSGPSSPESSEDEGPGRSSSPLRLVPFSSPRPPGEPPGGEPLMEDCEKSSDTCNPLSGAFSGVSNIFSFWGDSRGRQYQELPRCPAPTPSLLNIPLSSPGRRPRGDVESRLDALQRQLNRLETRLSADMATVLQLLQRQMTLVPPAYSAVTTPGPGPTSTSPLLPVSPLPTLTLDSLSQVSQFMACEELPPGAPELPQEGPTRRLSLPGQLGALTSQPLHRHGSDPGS

This assay addresses human ether-à-go-go-related gene (hERG) potassium channel (human, UniProt Q12809). Put plainly: primary screen, population patch clamp on CHO cells stably expressing hERG; higher = less effect of the substance.
Take `COc1ccc(-c2nnc(NC(=O)c3ccc(S(=O)(=O)N(C)CC4CCCO4)cc3)o2)c(OC)c1` (stereo not drawn): the “hERG current change (%, negative = inhibition) at 10uM” value is on record as 10.3%. For the molecule `COc1ccc(OC)c(/C=N/N2CCN(c3ccc(Cl)cc3)CC2)c1`, the “hERG current change (%, negative = inhibition) at 10uM” value amounted to 8.58%.

In the case of `CCOC(=O)c1csc(NC(=O)CN2CCN(C)CC2)n1`, the “hERG current change (%, negative = inhibition) at 10uM” value is recorded as 19%. Then `O=C1CC(c2ccccc2)CCc2sccc2N1` (stereo not drawn), with -5.86%; and `CN(C)S(=O)(=O)c1cccc(NC(=O)COc2ccc3ccccc3c2)c1`, with -7.08%; and `Cc1ccc(NC(=O)Cn2c(=O)n(Cc3ccco3)c(=N)c3c4c(sc32)COC(C)(C)C4)cc1`, with -7.76%. Then `CCCn1c2ccccc2c2cnn(CC(=O)NCCOC)c(=O)c21`, with -5.71%; and `Cc1ccc(S(=O)(=O)N2[C@@H](c3cccc(Cl)c3)C(C(=O)O)=CC[C@H]2c2cccc(Cl)c2)cc1`, with 3.05%; and `CN1C2C=C(N(C(=O)c3ccc(Cl)cc3)c3ccccc3)CC1CC2.Cl` (stereo not drawn), with -74%. As to `CN1CCN(Cc2nc3ccccc3c(=O)n2Cc2nc(-c3ccc([N+](=O)[O-])cc3)cs2)CC1`, the “hERG current change (%, negative = inhibition) at 10uM” value was -73.8%. Then `COc1cc(C)c(Cl)cc1S(=O)(=O)NCCN1CCOCC1`, with 15.9%; and `COc1ccc(C2c3[nH]c4ccccc4c3CCN2Cc2ccoc2)c(F)c1` (stereo not drawn), with -36.9%. Then `CCOc1ccc(C(C)=O)cc1CSc1nnc(-c2ccncc2)n1CCOC`, with -0.498%. Then `S=C1NCCNC(=S)NCCOCCOCCOCCN1`, with 15.2%.

For `O=C(CCc1nnc(C2CCCCC2)o1)N1CCN(C2CCCCC2)CC1`, the “hERG current change (%, negative = inhibition) at 10uM” value is 10.4%. With `Cc1ccccc1N1CCN(C2CCCN(C(=O)c3cc[n+]([O-])cc3)C2)CC1` (stereo not drawn), the “hERG current change (%, negative = inhibition) at 10uM” value is on record as 9.87%.

As to `NC(=S)N/N=C1\CCOc2ccc(Cl)cc21`, the “hERG current change (%, negative = inhibition) at 10uM” value was 1.36%. Regarding `O=C(Nc1ccccc1)N1C2CCC1CC(O)(c1cccnc1)C2` (stereo not drawn), the “hERG current change (%, negative = inhibition) at 10uM” value is on record as 8.01%. Then `CN1CCN(C(=O)CCN2C(=O)c3ccccc3C2=O)CC1`, with 14.7%; and `O=C(NCC1CCCO1)C1CCCN(Cc2cnn(-c3ccccc3)c2-n2cccc2)C1` (stereo not drawn), with -11.2%; and `O=C(/C=C/c1ccccc1[N+](=O)[O-])Nc1ccccc1`, with 10.1%. Then `CCOc1ccc(CC(=O)OCc2cc(=O)n3cc(Br)ccc3n2)cc1`, with -6.01%; and `CSc1nnc2c(n1)OC=Nc1ccc(Br)cc1-2`, with -11.7%; and `CCOC(=O)C1CCCN(C2=NC(=O)/C(=C/c3ccc(OC)cc3)S2)C1` (stereo not drawn), with -20.1%. Then `O=C(c1ccc(F)cc1)C(Cc1ccccc1)N1CCCCC1` (stereo not drawn), with 1.82%. On to `CC1CCCCN1Cc1c(O)ccc2c(=O)c(-c3ccc(Cl)cc3Cl)coc12` (stereo not drawn), for which the “hERG current change (%, negative = inhibition) at 10uM” value is recorded as -60.7%.

For the molecule `CC(C)CCNCC(O)CON=C1c2ccccc2-c2ccccc21` (stereo not drawn), the “hERG current change (%, negative = inhibition) at 10uM” value was determined as -32.2%. Then `COc1cc(Br)c(CN2CCCN(C)CC2)cc1OC`, with -0.597%; and `CCc1ccc(NC(=O)C(=O)NCCN2CCN(Cc3ccc([N+](=O)[O-])cc3)CC2)cc1`, with -72.5%. For the molecule `CCOc1ccc(CN2CCN(Cc3cc4c(cc3Cl)OCO4)CC2CCO)cc1` (stereo not drawn), the “hERG current change (%, negative = inhibition) at 10uM” value is -73.3%. Then `O=C(Nc1ccccc1)N1CCC(c2nc(-c3ccc(S(=O)(=O)N4CCOCC4)cc3)no2)CC1`, with -4.94%; and `CNC(=O)c1cc2cc(Cc3ccccc3Cl)ccc2oc1=O`, with 1.75%. As to `COc1ccc(N2CCN(C(=O)C(=O)c3c(C)n(C)c4ccccc34)CC2)cc1`, the “hERG current change (%, negative = inhibition) at 10uM” value is recorded as 10.4%.

Regarding `Cc1cccc2c1-c1sc(C(=O)N3CCc4ccccc4C3)cc1CO2`, the “hERG current change (%, negative = inhibition) at 10uM” value was -2.75%. Then `N#Cc1ccc(Oc2ccc(/C=N/O)cn2)cc1`, with -73.7%. Then `CCN(CC)C(=O)C1CCN(Cc2cn(C)nc2-c2ccc(Oc3ccccc3)cc2)CC1`, with -46.9%. `CCCCOc1ccccc1C1NC(=O)NC(C)=C1C(=O)OCCOCC` (stereo not drawn): the “hERG current change (%, negative = inhibition) at 10uM” value turned out to be -8.27%. With `CC(=O)Nc1ccc(S(=O)(=O)NC2(C(F)(F)F)NC(=O)N(C3CCCCC3)C2=O)cc1` (stereo not drawn), the “hERG current change (%, negative = inhibition) at 10uM” value was 2.87%.

For the molecule `COc1ccc(-c2nc(C(=O)NCCCN3CCOCC3)cc3c2[nH]c2ccccc23)cc1OC`, the “hERG current change (%, negative = inhibition) at 10uM” value is recorded as -72.2%.

Regarding `Cc1nn2c(N3CCCC3)cc(C(C)C)nc2c1-c1ccccc1`, the “hERG current change (%, negative = inhibition) at 10uM” value stood at 3.92%. For the molecule `CN(CC(=O)Nc1ccccc1C(F)(F)F)C(=O)c1cc2c(s1)CCCCC2`, the “hERG current change (%, negative = inhibition) at 10uM” value was -29.2%. Then `O=C(NCc1ccc(Cl)c(Cl)c1)c1ccc2c(c1)OCO2`, with -10.7%; and `CCOC(=O)c1nc2cc3n(c(CC(C)C)c-2c1C)CC(C)=C3C.Cl`, with -74%; and `Cc1ccc(C(CC(=O)N2CCCC2)c2ccccc2)c(O)c1C` (stereo not drawn), with -57.9%.

For the molecule `O=C(NCC(c1ccco1)N1CCc2ccccc21)c1c(F)cccc1F` (stereo not drawn), the “hERG current change (%, negative = inhibition) at 10uM” value worked out at -7.53%. Regarding `CCOC(=O)N1CCN(C(=O)CNC(=O)c2ccc(Br)o2)CC1`, the “hERG current change (%, negative = inhibition) at 10uM” value was found to be 11.7%.

For the molecule `Nc1ccc(-n2nncc2-c2ccc(Cl)cc2)cc1`, the “hERG current change (%, negative = inhibition) at 10uM” value is reported as -35.9%. Then `O=C(C1COc2ccccc2O1)N1CCN(Cc2ccccc2)CC1` (stereo not drawn), with -7.63%. Then `O=C(c1cc(COc2c(F)cccc2F)on1)N1CCC(c2ccccc2F)C1` (stereo not drawn), with 20.4%; and `Cc1ccc([N+](=O)[O-])c(OCCCN2CCCCCC2)c1.O=C(O)C(=O)O`, with -58.6%. As to `COc1ccccc1CN1C[C@@H]2C[C@@H](c3ccccc3OC)N3CCC[C@@]23C1=O`, the “hERG current change (%, negative = inhibition) at 10uM” value is given as -14%.
